Experimental data from PubChem BioAssay.
Unmarked numbers belong to inactive results. For some assays here: Entries with a potency or affinity are not part of this list. Calls of active or inactive are those of the source. Unless noted, the rule behind the calls is not given here.

How the values were obtained:
[1] = antimalarial activity against Dd2 strain (AID 2302;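 active = growth inhibition above 50% at the single 2 µM test dose, taken to imply half-maximal potency below 2 µM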;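 note: 0% = DMSO untreated growth and 100% = chloroquine plus artemisinin killed control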); conditions: P. falciparum Dd2 in RBCs, LDH growth readout, 72 h; at 2 µM; hits give high values
[2] = HepG2 cytotoxicity, primary screen, cytotoxicity control for P. falciparum antimalarial project, cell-based, ATP luminescence (AID 2303;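 active = inhibition above 50%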;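 note: 0% = DMSO wells and 100% = digitonin-killed cells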); conditions: HepG2 viability, 24-48 h, at 10 µM, hits give high values
[3] = biological target: L-lactate dehydrogenase (Plasmodium falciparum (isolate CDC / Honduras)) (UniProt Q27743); assay: PfLDH activity inhibition – cell lysate, 3D7 strain, counter-screen for P. falciparum growth inhibition project (AID 2304);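 note: 0% = vehicle and 100% = reference inhibitor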; conditions: P. falciparum 3D7 crude extract, LDH APAD/NBT absorbance; at 2 µM; hits give high values
L-lactate dehydrogenase (Plasmodium falciparum (isolate CDC / Honduras)), sequence (Q27743 whole entry, looked up): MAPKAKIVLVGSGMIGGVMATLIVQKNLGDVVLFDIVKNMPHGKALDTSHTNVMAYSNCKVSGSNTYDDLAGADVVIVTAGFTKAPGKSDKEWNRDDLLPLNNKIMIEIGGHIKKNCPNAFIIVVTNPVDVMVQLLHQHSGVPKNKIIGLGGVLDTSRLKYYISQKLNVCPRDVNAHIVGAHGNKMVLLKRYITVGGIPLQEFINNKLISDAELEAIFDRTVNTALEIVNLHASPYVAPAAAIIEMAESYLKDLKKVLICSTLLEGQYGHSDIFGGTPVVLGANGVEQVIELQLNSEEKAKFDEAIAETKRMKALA

[4] = inhibition of 3D7 malaria parasite growth – strain 3D7 (AID 2306);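 note: 0% = DMSO wells and 100% = chloroquine plus artemisinin control wells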; conditions: P. falciparum 3D7 erythrocytic growth, LDH absorbance, 72 h; at 2 µM; hits give high values
[5] = biological target: Calcium-dependent protein kinase 1 (Plasmodium falciparum (isolate 3D7)) (UniProt P62344); assay: PfCDPK1 kinase inhibitors, biochemical, TCAMS library (AID 1159585; cut-off not given, nearly all actives have IC50 up to about 0.98 µM;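 note: inhibitors leave more ATP so luminescence rises with inhibition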); conditions: recombinant PfCDPK1, Kinase-Glo ATP depletion luminescence
Calcium-dependent protein kinase 1 (Plasmodium falciparum (isolate 3D7)), sequence (P62344 whole entry, looked up): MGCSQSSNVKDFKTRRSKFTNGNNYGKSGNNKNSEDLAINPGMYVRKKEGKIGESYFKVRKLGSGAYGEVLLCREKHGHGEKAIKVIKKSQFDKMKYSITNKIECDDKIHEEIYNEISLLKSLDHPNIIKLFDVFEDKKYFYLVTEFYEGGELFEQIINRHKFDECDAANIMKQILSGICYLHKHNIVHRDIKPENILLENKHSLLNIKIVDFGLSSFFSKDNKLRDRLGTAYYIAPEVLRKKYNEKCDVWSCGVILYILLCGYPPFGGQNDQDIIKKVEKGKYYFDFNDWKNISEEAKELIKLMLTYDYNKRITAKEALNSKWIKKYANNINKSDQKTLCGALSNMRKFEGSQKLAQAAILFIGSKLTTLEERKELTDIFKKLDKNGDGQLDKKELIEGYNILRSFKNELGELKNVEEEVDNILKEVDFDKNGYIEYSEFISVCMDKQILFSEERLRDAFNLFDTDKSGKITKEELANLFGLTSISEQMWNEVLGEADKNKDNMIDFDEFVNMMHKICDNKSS

[6] = biological target: Plasmodium falciparum protein kinase 6 (PK6, PF3D7_1337100) (UniProt Q8IDW1); assay: PfPK6 kinase inhibitors, biochemical, TCAMS library (AID 1159586); conditions: recombinant PfPK6, Kinase-Glo ATP depletion luminescence
Plasmodium falciparum protein kinase 6 (PK6, PF3D7_1337100), sequence (Q8IDW1 1-305): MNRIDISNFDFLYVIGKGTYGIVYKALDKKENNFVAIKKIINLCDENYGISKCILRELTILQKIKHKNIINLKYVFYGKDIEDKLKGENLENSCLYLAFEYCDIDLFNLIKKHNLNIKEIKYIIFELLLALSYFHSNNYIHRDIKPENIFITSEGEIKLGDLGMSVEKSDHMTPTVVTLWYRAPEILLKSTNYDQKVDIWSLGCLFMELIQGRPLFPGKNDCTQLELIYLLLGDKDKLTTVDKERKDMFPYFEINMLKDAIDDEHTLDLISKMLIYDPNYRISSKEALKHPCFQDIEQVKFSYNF

[7] = biological target: Protein kinase 7 (PK7), Plasmodium falciparum 3D7 (PF3D7_0213400) (UniProt Q7YTF7); assay: inhibition of Plasmodium PK7 catalytic activity – biochemical, TCAMS antimalarial set, Kinase-Glo luminescence (AID 1159587); conditions: recombinant PfPK7, Kinase-Glo ATP depletion luminescence
Protein kinase 7 (PK7), Plasmodium falciparum 3D7 (PF3D7_0213400), sequence (Q7YTF7 1-343): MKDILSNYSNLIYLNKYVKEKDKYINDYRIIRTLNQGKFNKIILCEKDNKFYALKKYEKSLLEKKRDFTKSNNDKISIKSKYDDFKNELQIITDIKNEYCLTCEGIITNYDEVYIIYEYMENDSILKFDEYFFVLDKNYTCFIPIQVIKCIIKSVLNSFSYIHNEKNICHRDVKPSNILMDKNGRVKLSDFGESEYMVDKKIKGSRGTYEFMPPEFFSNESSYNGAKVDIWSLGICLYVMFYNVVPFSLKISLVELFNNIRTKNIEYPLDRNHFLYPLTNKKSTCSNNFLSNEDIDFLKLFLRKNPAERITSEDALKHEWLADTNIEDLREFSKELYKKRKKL

[8] = biological target: Calcium-dependent protein kinase 4 (Plasmodium falciparum (isolate 3D7)) (UniProt Q8IBS5); assay: PfCDPK4 kinase inhibitors, biochemical, TCAMS library (AID 1159588; cut-off not given, nearly all actives have IC50 up to about 0.91 µM); conditions: recombinant PfCDPK4, Kinase-Glo ATP depletion luminescence
Calcium-dependent protein kinase 4 (Plasmodium falciparum (isolate 3D7)), sequence (Q8IBS5 whole entry, looked up): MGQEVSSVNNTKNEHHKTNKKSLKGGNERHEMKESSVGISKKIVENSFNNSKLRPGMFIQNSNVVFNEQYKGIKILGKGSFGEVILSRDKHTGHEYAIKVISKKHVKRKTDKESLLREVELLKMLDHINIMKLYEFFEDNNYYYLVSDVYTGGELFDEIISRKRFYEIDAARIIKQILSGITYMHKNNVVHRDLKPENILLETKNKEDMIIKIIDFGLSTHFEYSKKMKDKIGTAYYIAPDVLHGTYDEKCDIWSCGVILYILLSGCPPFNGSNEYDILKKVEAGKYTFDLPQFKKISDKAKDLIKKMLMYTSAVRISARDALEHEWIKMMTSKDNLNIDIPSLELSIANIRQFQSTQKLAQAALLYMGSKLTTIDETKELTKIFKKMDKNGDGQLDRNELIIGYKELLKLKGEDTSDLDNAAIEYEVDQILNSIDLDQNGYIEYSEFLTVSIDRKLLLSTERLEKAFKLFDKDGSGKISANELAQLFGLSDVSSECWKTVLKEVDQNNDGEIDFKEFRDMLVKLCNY

Compound | growth inhibition [1] | inhibition [2] | inhibition [3] [%] | growth inhibition [4] | outcome [5] | outcome [6] | outcome [7] | outcome [8]
COc1ccc2nc(C)cc(Nc3ccc(Oc4ccc(Cl)cc4)c(Cl)c3)c2c1 | 100% (active) | 48% | -2 | 101% (active) | inactive | inactive | inactive | inactive
COc1cc(OC)c(NC(=O)C2c3ccccc3C(=O)N(CC(C)C)C2c2cccs2)cc1Cl (stereo not given) | 100% (active) | 9% | -1 | 100% (active) | inactive | inactive | inactive | inactive
N#Cc1ccc2nc(-c3cc(-c4cccc(F)c4)cnc3N)[nH]c2c1 | 93% (active) | 46% | 5 | 100% (active) | inactive | inactive | inactive | inactive
CC(C)(C)c1ccccc1OC(=O)c1ccccc1 | 2% | -4% | 0 | 95% (active) | inactive | inactive | inactive | inactive
CCN(CC)CC(O)CNc1c2ccc([N+](=O)[O-])cc2nc2cc(OC)c(OC)cc12 (stereo not given) | 100% (active) | 78% (active) | -4 | 100% (active) | inactive | inactive | inactive | inactive
O=C(NC1CCN(Cc2ccccc2)CC1)c1cc(-c2ccncc2)c(-c2ccc(Cl)c(O)c2)o1 | 86% (active) | 9% | 1 | 100% (active) | inactive | inactive | inactive | inactive
O=C(Nc1ccc(Cl)cc1)c1cccc(S(=O)(=O)NC2CCN(CC3CCCCC3)CC2)c1 | 11% | 67% (active) | 0 | 92% (active) | inactive | inactive | inactive | inactive
Cc1cccc2[nH]c(-c3cccc(-c4ccc(CNCc5ccccc5)cc4)c3)nc12 | 100% (active) | 33% | -3 | 99% (active) | inactive | inactive | inactive | inactive
O=C(NC1CCCCN(Cc2ccccc2O)C1)c1cc(F)cc(F)c1 (stereo not given) | 52% (active) | 7% | 0 | 89% (active) | inactive | inactive | inactive | inactive
CCN(CC)CCN(Cc1ccc(-c2ccc(C(F)(F)F)cc2)cc1)C(=O)Cn1cc(Cc2cnn(C)c2)c(=O)n2nc(-c3ccccc3)cc12 | 74% (active) | 18% | -2 | 100% (active) | inactive | inactive | inactive | inactive
Cc1[nH]c(C)c(-c2ccc(S(=O)(=O)c3ccc(Cl)cc3)cc2)c(=O)c1Cl | 96% (active) | -5% | 9 | 98% (active) | inactive | inactive | inactive | inactive
CCCCNCc1ccc(-c2nc(CN(CCCn3ccnc3)C(=O)N[C@@H]3C[C@H]3c3ccccc3)cs2)cc1 | 34% | 21% | 3 | 100% (active) | inactive | inactive | inactive | inactive
Fc1c(CNCC2CCN(CC3CCCCC3)CC2)cccc1C(F)(F)F | 7% | 35% | 3 | 93% (active) | inactive | inactive | inactive | inactive
O=C(/C=C/c1ccc(Cl)c(Cl)c1)NCCCCCN1CCC(NC(=O)NC2CCCCCC2)CC1 | 41% | 15% | -3 | 99% (active) | inactive | inactive | inactive | inactive
O=C(Nc1ccc(Cl)cc1)N[C@H]1CCN(CCCCCNC(=O)[C@@H]2C[C@H]2c2ccc(Cl)c(Cl)c2)C1 | 1% | 24% | 1 | 96% (active) | inactive | inactive | inactive | inactive
Nc1c2ccccc2nc2cc(C(F)(F)F)ccc12 | 49% | 8% | 1 | 101% (active) | inactive | inactive | inactive | inactive
COc1ccc(CNC2CCN(c3ccc(NC(=O)c4cccc(Cl)c4)cc3)CC2)cc1OC | 13% | 26% | 6 | 96% (active) | inactive | inactive | inactive | inactive
CN(CCCN(C)c1cc(NC(=O)c2ccc(F)cc2)ccn1)Cc1cccc(F)c1 | 60% (active) | -5% | -1 | 83% (active) | inactive | inactive | inactive | inactive
CCNc1cc(C(=O)N[C@@H](Cc2ccccc2)[C@H](O)CNCc2cccc(OC)c2C)cc(N2CCCCS2(=O)=O)c1 | 98% (active) | 8% | -1 | 97% (active) | inactive | inactive | inactive | inactive
COc1cccc(-c2cccc(CNC3CCN(CC4Cn5c(=O)ccc6ccc(F)c4c65)CC3)c2)c1 (stereo not given) | 15% | 23% | 4 | 99% (active) | inactive | inactive | inactive | inactive

Compound | growth inhibition [1] | inhibition [2] | inhibition [3] [%] | growth inhibition [4] | outcome [5] | outcome [6] | outcome [7] | outcome [8]
COc1ccc(CN2CCC(CNCCc3ccccc3Cl)CC2)cc1 | 17% | 36% | -9 | 87% (active) | inactive | inactive | inactive | inactive
CC1CCN(Cc2c(O)ccc3c(=O)c(-c4nc5ccccc5s4)c(N)oc23)CC1 | 99% (active) | 2% | -6 | 98% (active) | inactive | inactive | inactive | inactive
CCOc1ccc(N(CC)S(=O)(=O)c2cc(Br)cc3c2N(C(=O)C2CC2)CC3)cc1 | 97% (active) | -4% | -5 | 99% (active) | inactive | inactive | inactive | inactive
COc1ccc2nccc([C@@H](O)CN3CCC(NCCOc4ccc(F)cc4[N+](=O)[O-])CC3)c2c1 | 92% (active) | 8% | -1 | 99% (active) | inactive | inactive | inactive | inactive
CCc1ccc(C2CCN(CCCCNC(=O)c3ccc(-c4ccc(C(F)(F)F)cc4)cc3)CC2)c(OCCO)c1 | 69% (active) | 82% (active) | -6 | 101% (active) | inactive | inactive | inactive | inactive
COc1ccc2nccc([C@@H](O)CN3CCC(NC(=O)C(c4ccsc4)N4CCN(c5ccccc5)CC4)CC3)c2c1 (stereo not given in full) | 17% | 24% | -8 | 95% (active) | inactive | inactive | inactive | inactive
OC1CCCN(Cc2ccc(-c3ccc(-c4nc5ccc(F)cc5[nH]4)cc3)cc2)C1 (stereo not given) | 79% (active) | 55% (active) | 2 | 100% (active) | inactive | inactive | inactive | inactive
CN1CCN(CC(=O)Nc2ccc(-c3cccc(-c4nc5ccc(F)cc5[nH]4)c3)cc2)CC1 | 100% (active) | 18% | 3 | 100% (active) | inactive | inactive | inactive | inactive
CN(C)Cc1ccc(-c2cccc(NC(=O)c3cccc(Cl)c3)c2)cc1 | 12% | 18% | -6 | 96% (active) | inactive | inactive | inactive | inactive
CC1=C(C(=O)Nc2cc3cn[nH]c3cc2F)C(c2cccc(NS(C)(=O)=O)c2)CC(=O)N1 (stereo not given) | 97% (active) | -10% | -4 | 96% (active) | inactive | inactive | inactive | inactive
Cc1[nH]c(C)c(-c2ccc(OCc3cc(C(F)(F)F)cc(C(F)(F)F)c3)nc2)c(=O)c1Br | 96% (active) | 28% | -2 | 98% (active) | inactive | inactive | inactive | inactive
Cc1cc(C2NC(=O)c3ccccc3N2)c(C)n1-c1ccc2c(c1)OCO2 (stereo not given) | 85% (active) | 13% | -1 | 86% (active) | inactive | inactive | inactive | inactive
COc1ccccc1C1CCN(C2CCC(NC(=O)/C=C/c3cc(F)cc(C(F)(F)F)c3)CC2)CC1 (stereo not given) | 57% (active) | 92% (active) | -1 | 98% (active) | inactive | inactive | inactive | inactive
Cc1cc(C2CCN(CCCCNC(=O)c3ccc(NC(=O)c4ccc(Cl)cc4)cc3)CC2)c(C)cc1OC(C)C | 92% (active) | 22% | 7 | 100% (active) | inactive | inactive | inactive | inactive
CCNc1cc(C(=O)N[C@@H](Cc2ccc(F)c(F)c2)[C@H](O)CNC2CCCCC2)cc(N2CCCCS2(=O)=O)c1 | 84% (active) | 1% | -2 | 100% (active) | inactive | inactive | inactive | inactive
Nc1nc(N)c2c(Cl)c(N3CCOCC3)ccc2n1 | 3% | 65% (active) | 1 | 96% (active) | inactive | inactive | inactive | inactive
COc1ccc2c(-c3ccccc3)noc2c1 | 34% | -4% | -2 | 98% (active) | inactive | inactive | inactive | inactive
CN1CCN(c2cc3c(cc2Cl)CCN3C(=O)Cc2ccc(Cl)c(NC(=O)Nc3cccc([N+](=O)[O-])c3)c2)CC1 | 51% (active) | -1% | -7 | 99% (active) | inactive | inactive | inactive | inactive
c1ccc2[nH]c(-c3ccc(-c4ccc(CNCCc5ccncc5)cc4)s3)nc2c1 | 98% (active) | 28% | -6 | 101% (active) | inactive | inactive | inactive | inactive
COc1ccc(NC(=O)NC2CCN(c3ccnc4cc(Cl)ccc34)CC2)cc1 | 64% (active) | 5% | -10 | 83% (active) | inactive | inactive | inactive | inactive
